Hits are enriched below; roughly 0.57% of the tested compounds scored in any of these assays.
TcdB inh – TcdB glycohydrolase inhibitors, primary screen, biochemical, single point, plate reader | inhibition, % at 9.99 µM | TcdB glycohydrolase enzymatic assay | hit rate 0.24% among 350,000; in the data active = inhibition above about 10%
Target sequence (P18177 whole entry, looked up): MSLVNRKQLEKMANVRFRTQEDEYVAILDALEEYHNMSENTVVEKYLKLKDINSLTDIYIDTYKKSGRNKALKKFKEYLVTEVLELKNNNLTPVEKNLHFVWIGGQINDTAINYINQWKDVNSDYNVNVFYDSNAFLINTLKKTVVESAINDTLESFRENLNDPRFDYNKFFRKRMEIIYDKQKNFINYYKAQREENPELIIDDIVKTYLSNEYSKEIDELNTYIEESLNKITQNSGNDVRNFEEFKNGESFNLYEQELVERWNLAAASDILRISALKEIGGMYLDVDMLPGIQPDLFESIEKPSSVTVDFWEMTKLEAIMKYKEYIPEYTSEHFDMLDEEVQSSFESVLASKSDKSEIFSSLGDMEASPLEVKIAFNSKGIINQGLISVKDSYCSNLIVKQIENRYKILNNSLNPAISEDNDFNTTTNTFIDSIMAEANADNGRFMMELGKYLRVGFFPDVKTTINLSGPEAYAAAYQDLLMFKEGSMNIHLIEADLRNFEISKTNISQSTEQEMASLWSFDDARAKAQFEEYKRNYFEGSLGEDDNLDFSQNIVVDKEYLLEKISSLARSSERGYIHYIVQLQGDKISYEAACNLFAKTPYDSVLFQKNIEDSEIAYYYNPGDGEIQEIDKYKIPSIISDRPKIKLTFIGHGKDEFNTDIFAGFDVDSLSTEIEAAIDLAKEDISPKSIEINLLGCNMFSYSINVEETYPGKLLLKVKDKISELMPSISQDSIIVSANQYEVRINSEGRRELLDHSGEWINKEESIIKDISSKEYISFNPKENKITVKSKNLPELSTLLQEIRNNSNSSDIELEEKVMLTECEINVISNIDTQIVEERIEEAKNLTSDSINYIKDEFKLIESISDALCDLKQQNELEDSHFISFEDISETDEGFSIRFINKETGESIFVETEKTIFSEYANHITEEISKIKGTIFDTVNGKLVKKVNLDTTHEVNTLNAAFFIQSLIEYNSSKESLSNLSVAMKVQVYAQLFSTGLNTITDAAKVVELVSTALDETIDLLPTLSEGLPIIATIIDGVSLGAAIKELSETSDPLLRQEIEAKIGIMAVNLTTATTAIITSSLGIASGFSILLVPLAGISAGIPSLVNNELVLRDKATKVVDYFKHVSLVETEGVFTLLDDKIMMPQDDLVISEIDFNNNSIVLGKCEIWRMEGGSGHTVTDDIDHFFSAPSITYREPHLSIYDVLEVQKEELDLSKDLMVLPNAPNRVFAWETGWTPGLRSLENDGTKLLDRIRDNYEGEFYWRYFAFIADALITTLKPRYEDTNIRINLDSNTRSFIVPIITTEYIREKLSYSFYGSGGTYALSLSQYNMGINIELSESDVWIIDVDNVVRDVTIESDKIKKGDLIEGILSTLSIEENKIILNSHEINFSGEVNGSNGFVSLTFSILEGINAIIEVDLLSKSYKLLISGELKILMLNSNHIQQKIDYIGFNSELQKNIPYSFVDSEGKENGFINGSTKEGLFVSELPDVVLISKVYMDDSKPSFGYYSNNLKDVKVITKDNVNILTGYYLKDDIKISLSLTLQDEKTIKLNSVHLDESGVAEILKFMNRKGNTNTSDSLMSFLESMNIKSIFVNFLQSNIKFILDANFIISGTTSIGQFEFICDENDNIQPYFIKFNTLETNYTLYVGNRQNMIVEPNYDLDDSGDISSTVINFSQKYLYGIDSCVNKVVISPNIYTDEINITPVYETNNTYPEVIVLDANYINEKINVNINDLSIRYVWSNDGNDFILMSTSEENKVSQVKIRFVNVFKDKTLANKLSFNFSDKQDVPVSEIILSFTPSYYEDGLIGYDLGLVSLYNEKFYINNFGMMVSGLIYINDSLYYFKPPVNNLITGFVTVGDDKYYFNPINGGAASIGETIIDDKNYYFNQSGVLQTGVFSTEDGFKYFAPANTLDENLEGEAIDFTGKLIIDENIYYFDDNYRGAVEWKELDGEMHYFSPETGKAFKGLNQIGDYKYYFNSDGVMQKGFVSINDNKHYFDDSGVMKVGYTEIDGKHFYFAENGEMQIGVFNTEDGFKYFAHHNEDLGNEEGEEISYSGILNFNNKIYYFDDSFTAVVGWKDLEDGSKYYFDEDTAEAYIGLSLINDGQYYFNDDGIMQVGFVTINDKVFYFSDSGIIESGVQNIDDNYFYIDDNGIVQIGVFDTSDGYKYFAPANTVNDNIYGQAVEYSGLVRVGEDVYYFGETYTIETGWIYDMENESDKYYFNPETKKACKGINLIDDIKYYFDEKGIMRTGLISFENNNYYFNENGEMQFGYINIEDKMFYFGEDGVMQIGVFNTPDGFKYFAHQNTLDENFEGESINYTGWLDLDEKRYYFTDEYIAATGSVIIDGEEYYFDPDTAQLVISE
Yp Topo-I inh – Yersinia pestis topoisomerase I inhibitors, primary screen, biochemical, cleavage product accumulation, plate reader, single point. activity, % at 10 µM. AID 504884, 2011. Y. pestis Topo-I cleavage product accumulation. DNA topoisomerase I (Yersinia pestis CO92). hit rate 0.064% among 360,000; in the data active = activity above about 50%, passing the limit was not always enough
PrP UTR inh – inhibition of PrP 5' UTR reporter expression; cell-based PrP 5' UTR mRNA reporter, plate reader; inhibition, % (no concentration beside the values); hit rate 0.35% among 340,000; AID 488862, 2010; in the data active = inhibition above about 52%
Mtb BioA inh – M. tuberculosis BioA enzyme inhibitors, primary screen, biochemical, plate reader, single point, HTS; purified M. tuberculosis BioA enzyme; inhibition, % at 9.99 µM; hit rate 0.096% among 360,000; AID 602481, 2012; in the data active = inhibition above about 40%
Large screens that a line does not name were inactive; ! = a repeat was not active.

C[C@H](CO)N1C[C@H](C)[C@H](CN(C)S(=O)(=O)c2cccs2)Oc2c(NS(=O)(=O)c3ccccc3)cccc2C1=O	none (no result: Yp Topo-I inh, PrP UTR inh, Mtb BioA inh)
CCOc1cc(/C=N/n2cnnc2)ccc1O	TcdB inh 17
CN(C)CCCNC(=O)C[C@@H]1CC[C@@H](NS(=O)(=O)c2ccc(F)cc2)[C@@H](CO)O1	none (no result: Yp Topo-I inh, PrP UTR inh)
Cc1ccc(CN2C(=O)CN=C(c3ccccc3)c3ccccc32)cc1	TcdB inh 12
COc1cc2ccccc2cc1C(=O)N/N=C/c1cccs1	TcdB inh 13 (no result: PrP UTR inh)
CCOc1cc(/C=N/O)ccc1OCc1ccc(C)cc1	TcdB inh 11 (no result: Mtb BioA inh)
COc1ccc(NC(=S)NC(=O)c2ccccc2Cl)cc1	none
Cc1nc(-c2ccccn2)nc(SCC(=O)c2ccc(F)cc2)c1Cl	TcdB inh 12 (no result: Mtb BioA inh)
Nc1ccc(NC(=S)Nc2ccccc2)cc1	none (no result: Mtb BioA inh)
Cc1ccc(NC(=O)CSc2ccccn2)cc1S(=O)(=O)N1CCOCC1	none (no result: Mtb BioA inh)
CC(C)CC#Cc1cnc2c(c1)C(=O)N([C@@H](C)CO)C[C@H](C)[C@@H](CN(C)C(=O)C1CCOCC1)O2	none (no result: Yp Topo-I inh, PrP UTR inh)
COc1ccc(-c2ccc3c(c2)[C@@H]2[C@@H](CCN2C(=O)CN2CCOCC2)[C@H](CO)N3)cc1	TcdB inh 12 (no result: Yp Topo-I inh, PrP UTR inh)
CC(C(=O)Nc1ccc(F)c(F)c1F)N(C)CC(=O)Nc1ccccc1Br (stereo unspecified)	none
COc1ccc2c3c(n(C)c2c1)[C@@H](CO)N(C(C)=O)CC31CCN(C(=O)NC(C)C)CC1	none (no result: Yp Topo-I inh, PrP UTR inh, Mtb BioA inh)
CN(C)c1ccc(C(=O)OCC#CCSc2nnc(-c3cccc4ccccc34)o2)cc1	TcdB inh 14
CC(Oc1ccc(F)cc1)C(=O)Nc1ccccc1N1CCCCC1 (stereo unspecified)	Yp Topo-I inh 65
COc1cc(/C=C/C(=O)OCC(=O)NCc2ccco2)ccc1O	TcdB inh 15
Cc1cc(Cl)ccc1OCC(=O)Nc1ccccc1N1CCOCC1	Yp Topo-I inh 53 (no result: TcdB inh)
CN(C)c1ccc(/C=C/c2nc3ccccc3c(=O)[nH]2)cc1	PrP UTR inh 60 (no result: Mtb BioA inh)
Nc1ncnc2c1nc(-c1ccccc1)n2C1OC(CO)C(O)C1O (stereo unspecified)	none (no result: Yp Topo-I inh, PrP UTR inh, Mtb BioA inh)
Cc1ccc(COC(=O)c2cc([N+](=O)[O-])ccc2N2CCOCC2)cc1	PrP UTR inh 77
O=C(O)c1ccc(Cn2cc(/C=C\[N+](=O)[O-])c3ccccc32)o1	none
COc1ccc(NC(=O)Nc2nc(C)cc(C)n2)c(OC)c1	TcdB inh 11
O=S(=O)(Oc1ccccc1-c1ccccc1)c1ccccc1	TcdB inh 12
CNC(=O)C[C@@H]1CC[C@@H]2[C@H](COc3ccc(NC(=O)c4ccc(OC)cc4)cc3C(=O)N2C)O1	none (no result: Yp Topo-I inh, PrP UTR inh)
CC1=C/C(=C(/c2ccc(O)c(C)c2)c2ccccc2S(=O)(=O)O)C=CC1=O	none
CC(=O)N1CC[C@H]2[C@@H]1c1cc(-c3cccc(F)c3)ccc1N(C)[C@H]2CO	none (no result: Yp Topo-I inh, PrP UTR inh)
Cc1cc(C)cc(NC(=O)c2nccnc2C(=O)O)c1	none
Clc1ccc(CSC(Cn2ccnc2)c2ccc(Cl)cc2Cl)cc1 (stereo unspecified)	Yp Topo-I inh 57
CC(=O)N1CC[C@@H]2[C@H](CO)Nc3ccc(-c4ccc(F)cc4)cc3[C@@H]21	none (no result: Yp Topo-I inh, PrP UTR inh)
COc1ccc(C(=O)Nc2ccc3c(c2)C(=O)N(C)[C@H]2CC[C@@H](CC(=O)NCC4CC4)O[C@H]2CO3)cc1	none (no result: Yp Topo-I inh, PrP UTR inh)
CCN1[C@H](C(=O)NCCCN(C)C)[C@@H](CO)[C@@H]2Cn3c(ccc(-c4ccccc4OC)c3=O)[C@@H]21	none (no result: Yp Topo-I inh, PrP UTR inh, Mtb BioA inh)
Clc1ccc(OCCCn2ccnc2)c(Br)c1	none (no result: TcdB inh, Mtb BioA inh)
Cc1c(C(=O)OCC2CCCO2)[nH]c2c1C(=O)CC(c1ccco1)C2 (stereo unspecified)	none (no result: TcdB inh)
CCOc1ccccc1-n1c(C)nc2cc(C(=O)O)ccc21	TcdB inh 20 (no result: Mtb BioA inh)
CC(=O)c1ccc(Nc2ccc(-c3ccccc3F)nn2)cc1	TcdB inh 10 (no result: Mtb BioA inh)
Cc1nc(S(=O)(=O)N(C)Cc2ccccc2)c(C#N)c(C)c1Cl	TcdB inh 64
